# Bioassay records from PubChem.
# Most compounds without a hit are left out; they make up all but 1.4% or so of the library.
# TSG101-PTAP inh: blocks PTAP/TSG101 interaction to inhibit HIV-1 budding. 340,000 tested, under 10 active. AID 493005. Fluorescence polarization, FITC-PTAP peptide / Tsg101 binding. Potency, µM (highest dose often 115 µM), for inactives: at the top dose activity change, negative = inhibition, most hits filed as inhibitors; active means well fitted inhibition curve with a large enough effect in the main read-out, with a control signal flat, not every such curve was filed as active; inconclusive means small, poorly fitted or top-dose-only effect, or effect the other way, or a change in a side signal; inactive means no such curve, though single readings can be large or run the other way; further: potency means the concentration at half of the fitted maximal effect; % of control where 0% means no effect
#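 Compounds were pin-transferred onto Tsg101 binding domain (10 uM final) in HEPES pH 7.5 buffer, then FITC-PTAP peptide was added at 50 nM final. After 20 min at RT, polarization reported peptide displacement across a qHTS concentration series.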
# Vif-APOBEC3F blk: blocks the Vif interaction with APOBEC3F; HeLa A3F-eYFP + Vif (tagged APOBEC3F with the HIV-1 protein that degrades it), YFP fluorescence increase; hit rate 0.2% among 390,000; Potency, µM (titrated, usually from 46.1 µM), inactives show at the highest dose activity, negative = active; further: potency means the concentration at half of the fitted maximal effect; % of control where 0% means no effect; nearly all actives have a fitted effect of over 65% in size
#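 HeLa cells stably expressing Vif plus C-terminally eYFP-tagged A3F were seeded, incubated overnight at 37 deg C, dosed with compound, incubated overnight again at 37 deg C. Yellow fluorescence (Ex 488/Em 500-530) reported blocked Vif-mediated A3F-eYFP degradation.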
# Vif-APOBEC3G blk: Vif-A3G binding inhibition | HeLa A3G-eYFP + Vif (tagged APOBEC3G with the HIV-1 protein that degrades it), YFP fluorescence, overnight | hit rate 0.076% among 410,000 | Q9HC16 | Potency, µM (doses to about 46.1 µM), inactives show at the highest dose activity, negative = active, hits mostly inhibitors; further: potency means the concentration at half of the fitted maximal effect; on the % scale 0 is the no-effect control and ±100 the full control effect; nearly all actives have a fitted effect of over 60% in size
# Target sequence (Q9HC16 whole entry, looked up): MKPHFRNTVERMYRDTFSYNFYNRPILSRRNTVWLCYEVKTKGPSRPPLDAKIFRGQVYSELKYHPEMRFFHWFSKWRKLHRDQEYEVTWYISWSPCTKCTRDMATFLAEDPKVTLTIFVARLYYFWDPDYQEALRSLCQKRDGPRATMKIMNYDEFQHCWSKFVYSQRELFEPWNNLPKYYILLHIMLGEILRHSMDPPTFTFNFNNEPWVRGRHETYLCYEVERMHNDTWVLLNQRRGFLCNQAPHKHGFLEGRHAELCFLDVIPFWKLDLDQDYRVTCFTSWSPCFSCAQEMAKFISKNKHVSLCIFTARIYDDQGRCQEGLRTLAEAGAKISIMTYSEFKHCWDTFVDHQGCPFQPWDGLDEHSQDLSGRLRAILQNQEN
#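 HeLa cells stably expressing Vif and C-terminally eYFP-tagged A3G, seeded overnight at 37 deg C, then exposed to compound by pintool overnight at 37 deg C. Rise in yellow fluorescence (Ex 488/Em 500-530, Acumen) marks blocked Vif-driven A3G degradation.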
# pAkt inh: Akt phosphorylation inhibition; Neuro2A IGF-stimulated pAkt S473 HTRF, 20 min; active compounds read low; activity change, % for hits at 50 µM; hit rate 0.32% among 360,000; in the data active means activity change below about -80%; inconclusive means mostly about -51% to -80%; further: on the % scale 0 is the no-effect control and ±100 the full control effect
#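 Neuro2A cells in DMEM with 0.5% FBS, overnight at 37 deg C, given compound at single 50 µM final, then IGF (6 nM final) for 20 min at 37 deg C. Lysed; phospho-Akt Ser473 by HTRF after 24 h, 665/615 ratio.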
# ALOX12 inh: ALOX12 (human) lipoxygenase inhibition; P18054; purified 12hLO, xylenol orange hydroperoxide absorbance; Potency, µM (top dose mostly 108 µM), for inactives: top-dose activity change, negative = inhibition, usual class: inhibitors; hit rate 1.1% among 580,000; AID 1671190; further: potency means the concentration at half of the fitted maximal effect; on the % scale 0 is the no-effect control and ±100 the full control effect
#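 Purified human 12hLO at 150 nM in 25 mM Hepes, 0.01% Triton X-100, pH 7.0, preincubated 15 min at room temperature with compound. Reaction started with 40 uM arachidonic acid, 30 min at room temperature. Hydroperoxide measured by Fe-xylenol orange, 573/405 nm absorbance ratio.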
# S-ASM inh: blocks human secretory acid sphingomyelinase. Potency, µM (titrated, usually from 57.5 µM), for the others: at the highest dose activity change, negative = inhibition, usual class: inhibitors. P17405. hit rate 0.006% among 340,000. placental ASM, HMU-PC fluorogenic substrate, 60 min. AID 504937; further: potency means the concentration at half of the fitted maximal effect
#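 Human placenta-derived ASM preincubated with compound 10 min at room temperature, then reacted with 9 uM (final) fluorogenic HMU-PC substrate for 60 min at 37 C. Stop solution raises pH to 10; fluorescence read at Ex 386/Em 447 nm.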
# Active calls of the source: *; i = inactive; ? = inconclusive; · = not tested or not shown; [ ] = remark or other dose. Unless noted, the call rests on the fitted dose curve; in most records, active means well fitted curve in the direction sought with a large enough effect; inconclusive means small, poorly fitted or top-dose-only effect, or another doubt; inactive means no such curve, though single readings can be large; an effect the other way counts as inactive or inconclusive.
SMILES,TSG101-PTAP inh,Vif-APOBEC3F blk,Vif-APOBEC3G blk,pAkt inh,ALOX12 inh,S-ASM inh
O=C1NC(=O)C(=Cc2ccc3ccccc3c2)C(=O)N1,-3.9%,-3.3%,2.6%,i,?,0.8%
O=C(COc1ccccc1)N1CCN(CC2CC=CCC2)CC1 (centres undefined),-2.5%,-22.9%,2.7%,i,0.631µM*,-0.8%
COCCC(=O)Nc1ccc2n(c1=O)C[C@H]1C[C@@H]2CN(CCCc2ccccc2)C1,·,·,·,·,20.7%[176 µM],·
Cc1ccc(C(=O)N2CCC3(CC2)c2nccn2-c2ccccc2CN3C)c(C)c1,·,·,·,·,6.4%,·
Cc1ccc(OCCOc2cccc(C=C3C(=O)NC(=O)NC3=O)c2)cc1,-3.6%,2.3%,0.0%,i,31.6µM*,-7.8%
O=C(COc1ccccc1)N1CCN(CC2CC3C=CC2C3)CC1 (centres undefined),-4.5%,-6.1%,-0.6%,i,?,3.8%
Cc1cc(C)cc(OCCOc2cccc(C=C3C(=O)NC(=O)NC3=O)c2)c1,-1.9%,2.0%,5.4%,i,12.6µM*,-3.1%
CCCCn1c(N)c(N(CC(C)C)C(=O)c2cc(Br)c(Br)s2)c(=O)[nH]c1=O,-3.7%,25.1µM*,-19.6%,i,0.0%,1.6%
COc1ccc(C(=O)NC[C@H]2C[C@@H]3CCN2C[C@@H]3c2cc(C3CCCCC3)nn2C)cc1,·,·,·,·,10.1%,·
COc1ccc(-c2cc([C@H]3CN4CC[C@H]3C[C@@H]4CNC(=O)Nc3cccc4ccccc34)n(C)n2)cc1OC,·,·,·,·,0.2%,·
